# GSTO1 counter – counter-screen for RBBP9 inhibitors: inhibitors of human GSTO1; 300,000 tested, 1.1% active; P78417; AID 1974; inhibition, % at 5.96 µM; recombinant GSTO1, activity-based probe fluorescence polarization;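 active = inhibition above the campaign mean inhibition plus 3 SD, cut at about 35% in these data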
# PAD4 inh – PAD4 (human) enzyme inhibition; Q9UM07; recombinant PAD4, RCA probe fluorescence polarization; inhibition, % at 6.36 µM; 330,000 tested, 0.41% active;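 active = percent inhibition above a cutoff equal to the mean of all tested compounds plus 3 SD, cut at about 15% in these data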
# LYPLA1 counter – LYPLA1 (human) inhibition in PME1 counter-screen | recombinant LYPLA1, FP-Rh probe fluorescence polarization | 320,000 tested, 0.16% active | O75608 | AID 2174 | inhibition, % at 5.9 µM;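 active = inhibition above the mean of all tested compounds plus 3 SD, set per campaign, cut at about 14% in these data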;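 also: inhibitors block serine hydrolase probe labeling of LYPLA1 so polarization falls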
# Target sequence (O75608 whole entry, looked up): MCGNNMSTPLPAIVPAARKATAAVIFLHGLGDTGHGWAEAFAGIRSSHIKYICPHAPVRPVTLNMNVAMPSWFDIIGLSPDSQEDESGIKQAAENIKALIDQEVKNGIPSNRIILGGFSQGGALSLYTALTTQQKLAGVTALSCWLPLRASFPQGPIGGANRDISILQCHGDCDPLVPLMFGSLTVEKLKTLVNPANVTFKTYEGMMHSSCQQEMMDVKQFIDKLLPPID
# PME-1 inh – PME-1 (human) inhibition. Q9Y570. recombinant PME-1, FP-Rh probe fluorescence polarization. inhibition, % at 5.9 µM. 320,000 tested, 0.53% active. AID 2130;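 active = inhibition above the campaign mean of all compounds plus 3 SD, cut at about 26% in these data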;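 also: competitive labeling of PME-1 active site by serine hydrolase directed probe; inhibitors block probe labeling so polarization falls and inhibition rises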
# LYPLA2 inh – counter-screen for PME1 inhibitors: inhibitors of human LYPLA2. recombinant LYPLA2, FP-Rh probe fluorescence polarization. inhibition, % at 5.9 µM. AID 2177. 320,000 tested, 0.38% active;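 active = inhibition above the screen-wide mean plus 3 SD, limit set per campaign, cut at about 26% in these data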
# Fam108B inh – counter-screen for RBBP9 inhibitors: inhibitors of mouse Fam108B; inhibition, % at 9.51 µM; recombinant Fam108B, FP-Rh probe fluorescence polarization; 300,000 tested, 0.33% active; AID 1947;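 active = inhibition above the screen mean inhibition plus 3 SD, computed separately per campaign, cut at about 18% in these data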;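 also: inhibitors lower polarization as less probe binds the enzyme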
# Hits are given with their value; - = inactive; . = no result given. A selection: hits, their analogues and other compounds. The true share with any hit is near 1.8%.
SMILES,GSTO1 counter,PAD4 inh,LYPLA1 counter,PME-1 inh,LYPLA2 inh,Fam108B inh
CCCN(CCC)S(=O)(=O)c1ccc(Cl)c([N+](=O)[O-])c1,35.5,-,-,-,-,-
CCc1ccc(NC(=O)N(C2CCCCC2)C(C)c2cccnc2)cc1 (stereo not given),-,-,-,-,-,-
C=C(C)COc1ccc(-c2[nH]ncc2-c2ccc(OC)c(OC)c2)c(O)c1,-,-,-,29.2,-,-
CC(=O)NCCC(=O)Nc1cc(S(=O)(=O)N2CCOCC2)ccc1N1CCCC1,-,-,-,-,-,-
N=C1/C(=C\c2coc3ccc(O)cc3c2=O)C(=O)N=C2SC=CN12,56.5,-,-,-,-,-
Cc1ccc(OCC(=O)O/N=C(\N)Cc2ccc([N+](=O)[O-])cc2)cc1C,-,-,-,-,-,-
CC1CN(Cc2c(O)ccc3c(=O)c(-c4ccccc4)coc23)CC(C)O1 (stereo not given),-,-,-,-,-,-
COc1ccc(C(=O)NCc2ccc3[nH]c(C)cc3c2)cc1OC,-,-,-,-,-,-
CCOC(=O)c1c2c(n(C)c1COC)C(=O)C(=O)c1ccc(Br)cc1-2,56,-,-,-,-,29
COC(=O)c1cc(O)c(O)c(O)c1,47.3,-,-,-,-,-
CC(=O)c1c(C)[nH]c(C(=O)Nc2nc(-c3ccc(Cl)cc3)cs2)c1C,-,-,-,51,-,-
Cc1ccccc1/C=C1\SC(=S)N(/N=C/c2cc([N+](=O)[O-])ccc2O)C1=O,35,-,-,-,-,-
Cc1ccc2[nH]cc(C(=O)CCl)c2c1,93.2,-,-,-,-,-
O=C(Cc1ccc(Cl)cc1)NCc1ccccc1Cl,-,-,-,-,-,-
S=c1[nH]c(-c2ccccc2)cn1/N=C/c1ccccc1Br,-,-,-,-,-,-
CCc1ccc(NC(=O)COn2nnc3ccc(S(=O)(=O)N(C)C)cc32)cc1,-,-,-,-,-,-
Cc1ccc(-n2nc(C)c(NC(=O)CCl)c2C)cc1,84.1,-,-,-,-,-
CC(C)C1Nc2ccc(S(N)(=O)=O)cc2C2C=CCC21 (stereo not given),-,-,-,-,-,-
CC(O)CNc1nc2ccccc2n1CC(=O)N1CCN(Cc2ccccc2)CC1 (stereo not given),-,-,-,-,-,-
Cc1c(C(=O)O)cccc1-c1ccc(/C=N/Nc2ccc(Br)cc2)o1,-,-,-,28.6,-,-
Cc1ccc(/C=C2\S/C(=N/S(=O)(=O)c3cccs3)NC2=O)cc1,-,-,-,-,-,-
CC(=O)c1cc2cc(O)ccc2o1,-,-,-,-,-,-
O=c1oc2cc(O)ccc2s1,53,-,-,-,-,-
Nc1ccc(Nc2nc3ccccc3[nH]2)cc1,-,-,-,39.8,-,-
Cc1ccc(C(=O)COC(=O)c2cccc(NC(=O)c3ccc([N+](=O)[O-])cc3[N+](=O)[O-])c2)cc1,-,-,-,31.8,-,-
SMILES,GSTO1 counter,PAD4 inh,LYPLA1 counter,PME-1 inh,LYPLA2 inh,Fam108B inh
O=C(Cc1cccs1)N/N=C\c1ccc([N+](=O)[O-])s1,-,-,-,-,-,-
Cc1c(C(=O)OC/C(O)=C(\C#N)c2nc3ccccc3[nH]2)oc2ccccc12,-,-,-,32,-,-
CC(C)C(=O)Nc1c(-c2ccc(Cl)cc2)c(=O)c2ccccc2n1C,-,-,-,-,-,-
Cc1[nH]c2ccccc2c1/C=N/NS(=O)(=O)c1ccccc1,-,-,-,-,-,-
CSc1ccccc1C(=O)NCCCn1ccnc1,-,-,-,144.0,-,-
Cc1ccc(NC(=S)NNc2ccc([N+](=O)[O-])cc2S(=O)(=O)Nc2ccccc2C(=O)O)cc1C,-,-,-,48.4,-,-
CC1CN(c2nc3c(c(=O)n(Cc4ccc(Cl)cc4)c(=O)n3C)n2C)CC(C)O1 (stereo not given),-,-,-,-,-,-
Cc1ccc(NC(=O)CCc2ccc(C)o2)c(C)c1,-,-,-,-,-,-
O=C(COC(=O)Cc1ccsc1)NNC(=O)c1ccccc1,.,-,.,.,.,.
NS(=O)(=O)c1ccc2c(c1)C1C=CCC1C(C1CC=CCC1)N2 (stereo not given),37,-,-,-,-,-
COc1ccccc1/C=C/C(=O)Nc1ccc2c(c1)CCC2,-,-,-,-,-,-

# Screens (PubChem)
